# Laboratory results from PubChem BioAssay (NCI).
# The panel holds about 83,000 compounds, 20% with a hit somewhere; the sample as a whole holds those more often.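 Assay: single dose, 48 h. Readout: percent growth (0 = no net growth; negative = cell death). Active: <10.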 Values without a mark were called inactive. Calls of active or inactive are those of the source.
# Key:
# Assay in all cases: NCI-60 one-dose screen, 48 h (100 = growth as untreated, 0 = no growth, -100 = all killed)
# Details in all cases: 10 µM unless noted
# SK-MEL-2 melanoma = tested on: SK-MEL-2 melanoma
# EKVX NSCLC = tested on: EKVX NSCLC
# SN12C renal = tested on: SN12C renal
# UO-31 renal = tested on: UO-31 renal
# TK-10 renal = tested on: TK-10 renal
# ACHN renal = tested on: ACHN renal
# CAKI-1 renal = tested on: CAKI-1 renal
# A498 renal = tested on: A498 renal
# CCRF-CEM leukemia = tested on: CCRF-CEM leukemia
# MOLT-4 leukemia = tested on: MOLT-4 leukemia
# SR leukemia = tested on: SR leukemia
# RPMI-8226 leukemia = tested on: RPMI-8226 leukemia
# OVCAR-8 ovarian = tested on: OVCAR-8 ovarian
# OVCAR-5 ovarian = tested on: OVCAR-5 ovarian
# OVCAR-4 ovarian = tested on: OVCAR-4 ovarian
# SK-OV-3 ovarian = tested on: SK-OV-3 ovarian
# IGROV1 ovarian = tested on: IGROV1 ovarian
# OVCAR-3 ovarian = tested on: OVCAR-3 ovarian
# HS 578T breast = tested on: HS 578T breast
# NCI/ADR-RES ovarian = tested on: NCI/ADR-RES ovarian
Compound,growth (SK-MEL-2 melanoma),growth (EKVX NSCLC) [%],growth (SN12C renal),growth (UO-31 renal),growth (TK-10 renal),growth (ACHN renal),growth (CAKI-1 renal),growth (A498 renal),growth (CCRF-CEM leukemia),growth (MOLT-4 leukemia),growth (SR leukemia),growth (RPMI-8226 leukemia),growth (OVCAR-8 ovarian),growth (OVCAR-5 ovarian),growth (OVCAR-4 ovarian),growth (SK-OV-3 ovarian),growth (IGROV1 ovarian),growth (OVCAR-3 ovarian),growth (HS 578T breast),growth (NCI/ADR-RES ovarian)
CN1c2ccccc2Sc2cc(/C=N/Nc3ccnc4cc(Cl)ccc34)ccc21,98.3%,94.2,95.7%,84%,115%,109%,103%,131%,56.2%,82.4%,-1.36% (active),46.3%,60.5%,106%,94%,102%,104%,90.8%,105%,12.6%
O=C(Nc1ccc(Cl)c(C(F)(F)F)c1)Nc1ccc2c(ccn2C(=O)c2cccc(F)c2)c1,45.3%,30,42.9%,35.6%,45.9%,17.7%,29.1%,70.3%,15.8%,10.9%,27.5%,-6.63% (active),34.1%,67.3%,7.18% (active),99.1%,25%,9.54% (active),52.4%,30.8%
CCOP(=O)(OCC)OC[C@]12CCC(C)(C)CC1C1=CC[C@@H]3[C@@]4(C)CCCNC(C)(C)[C@@H]4CC[C@@]3(C)[C@]1(C)CC2 (stereo not given in full),121%,69.7,80.8%,58.2%,90.4%,83.5%,53.7%,85.2%,28.1%,2.26% (active),-24.1% (active),-1.77% (active),90.2%,102%,80.9%,112%,44.5%,97.1%,88.7%,73.7%
CCCN1C=C/C(=C\C(=O)n2ccc3ccccc32)c2ccccc21,105%,56.5,84.1%,53%,105%,82.8%,60.1%,92.9%,73.3%,76.5%,55.9%,69.3%,95.6%,87.8%,49.9%,70.2%,59.1%,87.3%,101%,88.7%
CC1=C(C)C(=O)C(Nc2cccc(C(=O)OC(C)(C)C)c2)=CC1=O,82.4%,81.2,61.3%,66.4%,125%,86.4%,71.5%,66.9%,78.8%,65%,81.8%,75.8%,82.2%,98.3%,34.9%,90.5%,72.9%,6.18% (active),79.4%,76%
CSc1ccc(/C(=N/N=C(N)N)c2ccc(F)cc2)cc1,48.6%,36.6,36.9%,30.5%,39.1%,35.8%,15.6%,5.39% (active),5.74% (active),-2.76% (active),-13.8% (active),5.69% (active),11.9%,43.9%,57%,45.3%,39.9%,27.5%,-1.22% (active),4.1% (active)
CCOc1cccc(/C(N)=N/C(N)=N/c2nc3ccccc3s2)c1,117%,73.3,53.1%,38.4%,135%,48.7%,62.4%,115%,55.8%,62.4%,6.28% (active),77.3%,68.8%,98.8%,95.1%,132%,56%,104%,96.3%,49.7%
CS(=O)(=O)c1ccc(/C(=N/N=C(N)N)c2ccc(F)cc2)cc1,97.2%,85.3,106%,92.7%,92%,98%,51.4%,88.8%,74.9%,103%,24.1%,91.4%,98.4%,115%,101%,108%,110%,95.6%,93.4%,95.7%
Cc1ccc(C(=O)Nc2ccc(CNCCN3CCNCC3)c(C(F)(F)F)c2)cc1C#Cc1cnc2cccnn12,64%,29.6,76.2%,76.7%,129%,57%,75.9%,-33.4% (active),-39.7% (active),-49.5% (active),-39.4% (active),-23.3% (active),2.74% (active),51.8%,-23% (active),114%,11.8%,-20.5% (active),36.6%,71.6%
Cc1ccc2c(n1)C(=O)C(Cl)=C(Nc1ccc(C)c(C)c1)C2=O,40%,52.6,0.141% (active),44%,140%,57%,90%,71.8%,30.8%,60.1%,28.1%,11.1%,67.2%,91.6%,-29% (active),99.1%,-45.5% (active),-21.4% (active),32.8%,63.1%
O=S(=O)(NCCCNc1nccc(-c2[nH]c(-c3ccccc3)nc2-c2ccc(F)c(O)c2)n1)c1ccccc1,31.6%,102,107%,144%,154%,95.4%,105%,114%,47.9%,51.3%,51.5%,48.9%,90.2%,155%,118%,121%,114%,138%,116%,108%
NC(=O)c1c(NC(=O)c2ccc(C(F)(F)F)cc2)sc2c1CCC(=O)C2,51.3%,24.8,12.4%,-86.4% (active),17%,-47.1% (active),-24.3% (active),89.4%,-4.99% (active),4.59% (active),1.33% (active),-30.3% (active),9.01% (active),9.87% (active),-66.9% (active),37.5%,16.2%,-17.2% (active),19.4%,0.891% (active)
Cc1ccc2c(n1)C(=O)C(Cl)=C(Nc1ccc(C(F)(F)F)cc1)C2=O,103%,77.2,91.8%,-85.2% (active),85.4%,-98.4% (active),44.4%,79%,2.47% (active),8.71% (active),10.5%,-8.81% (active),39.3%,110%,-96.4% (active),82.2%,-58.2% (active),-48.6% (active),94.1%,87.6%
Cc1ccc2c(n1)C(=O)C(Cl)=C(Nc1ccccc1C(=O)OC(C)(C)C)C2=O,93.6%,28,52.6%,-62.7% (active),-84.6% (active),-73.6% (active),-92.4% (active),92.3%,-27.1% (active),-32.6% (active),-30.8% (active),-31.8% (active),66.8%,139%,-45.3% (active),105%,59.6%,-63.6% (active),84.1%,64.2%
O=C(CCCCCCNC(=O)C(O)(O)C(F)(F)F)Nc1ccc(Cl)cc1,-13.7% (active),39.2,29.8%,8.11% (active),3.6% (active),0.488% (active),3.96% (active),9% (active),22.4%,15.8%,12.1%,20.1%,11.9%,9.85% (active),47.4%,-6.99% (active),27.8%,24.9%,33.2%,24.6%
